LASV entry inh – qHTS for Inhibitors of binding or entry into cells for Lassa Virus; Lassa virus pseudotyped entry inhibition, cell-based qHTS; AID 720533, 2013; actives 4.1% (n = 18,000); Potency, µM (top dose mostly 49.2 µM), hits mostly inhibitors
Marburg entry – qHTS for Inhibitors of binding or entry into cells for Marburg Virus. Marburg virus pseudotype entry/binding inhibition, cell-based. Potency, µM (titrated, usually from 49.2 µM), most hits filed as inhibitors. actives 6.5% (n = 18,000)
Of the large screens only hits and unclear results are named; the others gave an inactive call; ! = not active in a repeat. In the library only some 8% were active in any assay of this set; here they are far more common. Calls come from the whole dose curve; tested in HEK293 cells.

C=C1C[C@H](OC(=O)C(C)(O)CCl)C2C(=C)C(=O)O[C@@H]2C2C1C[C@H](O)[C@]2(O)CCl (stereo partly specified)	LASV entry inh inconclusive, Marburg entry 20µM
CC1=C(\C=C/C(C)=C/C=C\C(C)=C\C(=O)O)C(C)(C)CCC1	Marburg entry inconclusive
CC[n+]1c(/C=C/N(C)c2ccccc2)n(-c2ccccc2)c2ccc(-c3nc4ccccc4s3)cc21	LASV entry inh 3.2µM, Marburg entry 2µM
CC(=O)C1=C(C)N(Cc2ccco2)C(=O)NC1c1ccccc1 (stereo unspecified)	none
COc1cc(CO[C@H]2C=C[C@@H](c3ccccc3)O[C@H]2CO)cc(OC)c1	Marburg entry inconclusive
C#CCN1C(=O)[C@]2(OCCC=C[C@H]2C)c2c(Br)cccc21	Marburg entry inconclusive
COC(=O)CC=C[C@@H](C)[C@@H](C=NO[C@@H](C)c1cn([C@H](CO)Cc2ccccc2)nn1)NS(=O)(=O)c1ccc(C)cc1	none (no result: LASV entry inh)
CC(CN1c2ccccc2Sc2ccc(S(=O)(=O)N(C)C)cc21)N(C)C (stereo unspecified)	Marburg entry inconclusive
CCC1CC2C=CCS[P@](=O)(O2)O1 (stereo partly specified)	none
COC[C@@H](OC(C)=O)[C@H]1OCc2ccccc2[C@@H]1C=Cc1ccccc1	none
C[C@]12CC[C@H](O)CC1=CC[C@@H]1[C@@H]2CC[C@]2(C)C(=O)CC[C@@H]12	none
CC(=O)[C@]12C[C@@H]3CCN(C(=O)N[C@@H]1c1ccccc1)[C@@]32C	Marburg entry inconclusive
CN1CCCC(n2nc(Cc3ccc(Cl)cc3)c3ccccc3c2=O)CC1 (stereo unspecified)	LASV entry inh inconclusive, Marburg entry 7.9µM
C=CCP1(=O)O[C@H](C=C)C[C@H](C=C)O1 (stereo partly specified)	none
COc1ccc2c(c1)[nH]c1c(C)nccc12	Marburg entry 22µM
CN(C)c1ccc2c(-c3ccccc3)c3ccc(=[N+](C)C)cc-3oc2c1	LASV entry inh 3.2µM, Marburg entry 2.5µM
COc1cccc(COc2cc(-n3cnc4ccccc43)sc2C(N)=O)c1	LASV entry inh inconclusive, Marburg entry 13µM
CCCCN1CC(COCc2ccccc2)Oc2cccc(Oc3ccc(C)cc3)c2S1(=O)=O (stereo unspecified)	none (no result: LASV entry inh)
COC(=O)C1=C2C=C(C)CC(C)N2C(=O)NC1c1ccccc1 (stereo unspecified)	none
CC1=CC(=C(c2ccc(N)cc2)c2ccc(N)cc2)C=CC1=N	LASV entry inh 7.9µM, Marburg entry inconclusive
COc1ccc([C@]23Cc4cc(OC)c(OC)cc4[C@H](O2)C2=C(CCCC2=O)O3)cc1	none
C=C1C(=O)OC2CC1C(OC(C)=O)CC(C)=CCCC(C)=CCC[C@@]2(C)O (stereo partly specified)	LASV entry inh 11µM, Marburg entry 16µM
CCCCn1c(C)cc2c(c1=O)[C@H]1O[C@](c3ccsc3)(Cc3cc(OC)c(OC)cc31)O2	Marburg entry inconclusive
COc1ccc2c3c([nH]c2c1)[C@@H]1C[C@@H]2[C@@H](C[C@H](O)[C@H](OC)[C@H]2C(=O)O)CN1CC3	none
C#CCCCON=C1C[C@@H](O)[C@H](O)[C@H]2[C@@H]3C(=O)N(C4CCCCC4)C(=O)[C@@H]3CC[C@H]12	Marburg entry inconclusive
C[C@@H](ON=C1[C@H]2CCn3c(=O)n(-c4ccccc4)c(=O)n3[C@@H]2[C@H](O)[C@@H]2O[C@H]12)c1cn([C@H](CO)Cc2ccccc2)nn1	none (no result: LASV entry inh)
CS(=O)(=O)Nc1ccc(N=Cc2c(O)[nH]c3ccccc23)cc1	none
COc1ccc([C@H]2O[C@@H](c3ccc(OC)c(OC)c3)[C@H](C)[C@@H]2C)cc1OC	none
C=CCOC(=O)N[C@H](C(C(=O)OC)=C(C)NCc1ccccc1)c1ccc(C)cc1	none (no result: LASV entry inh)
O=C(c1ccc(Nc2nccc(-c3cc4ccccc4s3)n2)cc1)N1CCC(N2CCCC2)CC1	LASV entry inh inconclusive, Marburg entry 2.2µM
Cc1ccc2c(-c3ccnc(Nc4ccc5c(c4)OCCO5)n3)c(-c3ccc(C(F)(F)F)cc3)nn2n1	Marburg entry 16µM (no result: LASV entry inh)
CN1CCN(c2cc3c(cc2F)c(=O)c(C(=O)O)cn3-c2ccc(F)cc2)CC1	none
Cc1cc2nc3ccc(=[N+](C)C)cc-3sc2cc1N	LASV entry inh 22µM, Marburg entry 13µM
O=C(O)CN(CCOCCOCCN(CC(=O)O)CC(=O)O)CC(=O)O	none
Cc1cc(F)ccc1O[C@H]1C=C[C@@H](c2ccc3c(c2)OCO3)O[C@H]1CO	none
COCCOC(=O)C1=C(C)NC(C)=C(C(=O)OC/C=C/c2ccccc2)C1c1cccc([N+](=O)[O-])c1 (stereo unspecified)	LASV entry inh 13µM, Marburg entry 6.3µM
CC(C)(O)C1O[C@H]2CC[C@@]3(C)[C@@](O)(CC[C@H]4Cc5c([nH]c6ccccc56)[C@@]43C)C2=CC1=O (stereo partly specified)	LASV entry inh 32µM!, Marburg entry inconclusive
OCCCNCc1cc2ccc(F)cc2nc1N1CCN(c2cccc(Cl)c2)CC1	LASV entry inh inconclusive, Marburg entry 10µM
Cc1cc(C(C)(C)CC(C)(C)C)ccc1OCCOCC[N+](C)(C)Cc1ccccc1	LASV entry inh inconclusive, Marburg entry 11µM
OCCN1CCN(CCCN2c3ccccc3Sc3ccc(Cl)cc32)CC1	LASV entry inh inconclusive, Marburg entry 2.2µM
C=CCCCN1C(=O)NC(c2ccccc2)C(C(=O)OC)=C1C (stereo unspecified)	none
COC[C@H]1CCCN1[C@H]1C[S+](=O)([O-])N[C@H]1COCc1ccccc1	none
CC1CCC2C(C)C(=O)OC3OC4(C)CCC1C32OO4 (stereo unspecified)	LASV entry inh inconclusive
COc1ccc(COC(=O)NN=C2C[C@@H](O)[C@@H](O)[C@@H]3[C@H]4C(=O)N(C[C@@H]5CCCO5)C(=O)[C@@H]4CC[C@@H]23)cc1	LASV entry inh inconclusive
CN1C2CCC1CC(C(=O)OC(CO)c1ccccc1)C2 (stereo unspecified)	none
CN(CCc1ccc(Cl)c(Cl)c1)CCN1CCCC1	LASV entry inh 32µM, Marburg entry 8.9µM
COC(=O)C1=C(C(=O)OC)[C@@H]2N(Cc3ccccc3)c3ccccc3[C@@]23C[C@@H](CO)N(C(=O)CC(C)C)C3=N1	none
COC(=O)C1(C(=O)OC)C/C=C\C/C=C\c2ccccc2[C@@H]1C[N+](=O)[O-]	none
C[C@]12CC[C@@H]3c4ccc(O)cc4CC[C@H]3[C@@H]1CC[C@@H]2O	LASV entry inh 14µM!
COC(=O)N[C@@H](C=Cc1ccccc1)C[N+](=O)[O-]	none
CC(=O)C1=C(C)C[C@@]2(CC1)C(=O)[C@H](Cc1ccccc1)N(Cc1ccccc1)S2(=O)=O	none
O=C1C[C@@H](c2ccccc2)[C@H](c2ccc(Br)cc2)O1	none
CC(C)CON=C1C[C@@H](O)[C@@H](O)[C@@H]2[C@H]3C(=O)N(Cc4ccc5c(c4)OCO5)C(=O)[C@@H]3CC[C@H]12	none
CO[C@H]1C[C@H](O[C@H]2[C@H](C)O[C@@H](O[C@@H]3/C(C)=C/C[C@@H]4C[C@@H](C[C@]5(C=C[C@H](C)[C@@H](C6CCCCC6)O5)O4)OC(=O)[C@@H]4C=C(C)[C@@H](O)[C@H]5OC/C(=C\C=C\[C@@H]3C)[C@]54O)C[C@@H]2OC)O[C@@H](C)[C@@H]1O	LASV entry inh 10µM, Marburg entry 8.9µM
O=C1C2CC3CC1CC(O)(C3)C2	none
CCC(OC(C)=O)C(CC(C)NC)(c1ccccc1)c1ccccc1 (stereo unspecified)	LASV entry inh 40µM, Marburg entry 7.9µM
COc1ccc(COC(=O)NN=C2C[C@@H](O)[C@@H](O)[C@@H]3[C@H]4C(=O)N([C@@H](C)c5ccccc5)C(=O)[C@@H]4CC[C@H]23)cc1	none (no result: LASV entry inh)
O=C(O)c1ccccc1-c1c2ccc(=O)cc-2oc2cc(O)ccc12	none

High-throughput results from PubChem.
